The list is not random: actives were taken first. Their share in the collection is about 4%.
Arbovirus anti = antivirals against arbovirus infection | inhibition, % at 10 µM | 200,000 compounds, 0.37% hits | arbovirus infection cell-based antiviral screen; in the data active = inhibition above about 30%
KCC2 mod = modulators of human KCC2 chloride dependent transport. Q9H2X9. AID 1456. KCC2 cells, thallium flux FluoZin-2 fluorescence. B-score of Tl+ flux slope (higher = more flux/activation; lower = inhibition) at 10 µM. 190,000 compounds, 2.2% hits;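 active = thallium flux slope and its plate-corrected score both differing from the plate sample mean at a set confidence after two filtering rounds, in either direction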;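 also: slope of fluorescence scaled to starting intensity during 10 to 20 s after thallium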
Target sequence (Q9H2X9 whole entry, looked up): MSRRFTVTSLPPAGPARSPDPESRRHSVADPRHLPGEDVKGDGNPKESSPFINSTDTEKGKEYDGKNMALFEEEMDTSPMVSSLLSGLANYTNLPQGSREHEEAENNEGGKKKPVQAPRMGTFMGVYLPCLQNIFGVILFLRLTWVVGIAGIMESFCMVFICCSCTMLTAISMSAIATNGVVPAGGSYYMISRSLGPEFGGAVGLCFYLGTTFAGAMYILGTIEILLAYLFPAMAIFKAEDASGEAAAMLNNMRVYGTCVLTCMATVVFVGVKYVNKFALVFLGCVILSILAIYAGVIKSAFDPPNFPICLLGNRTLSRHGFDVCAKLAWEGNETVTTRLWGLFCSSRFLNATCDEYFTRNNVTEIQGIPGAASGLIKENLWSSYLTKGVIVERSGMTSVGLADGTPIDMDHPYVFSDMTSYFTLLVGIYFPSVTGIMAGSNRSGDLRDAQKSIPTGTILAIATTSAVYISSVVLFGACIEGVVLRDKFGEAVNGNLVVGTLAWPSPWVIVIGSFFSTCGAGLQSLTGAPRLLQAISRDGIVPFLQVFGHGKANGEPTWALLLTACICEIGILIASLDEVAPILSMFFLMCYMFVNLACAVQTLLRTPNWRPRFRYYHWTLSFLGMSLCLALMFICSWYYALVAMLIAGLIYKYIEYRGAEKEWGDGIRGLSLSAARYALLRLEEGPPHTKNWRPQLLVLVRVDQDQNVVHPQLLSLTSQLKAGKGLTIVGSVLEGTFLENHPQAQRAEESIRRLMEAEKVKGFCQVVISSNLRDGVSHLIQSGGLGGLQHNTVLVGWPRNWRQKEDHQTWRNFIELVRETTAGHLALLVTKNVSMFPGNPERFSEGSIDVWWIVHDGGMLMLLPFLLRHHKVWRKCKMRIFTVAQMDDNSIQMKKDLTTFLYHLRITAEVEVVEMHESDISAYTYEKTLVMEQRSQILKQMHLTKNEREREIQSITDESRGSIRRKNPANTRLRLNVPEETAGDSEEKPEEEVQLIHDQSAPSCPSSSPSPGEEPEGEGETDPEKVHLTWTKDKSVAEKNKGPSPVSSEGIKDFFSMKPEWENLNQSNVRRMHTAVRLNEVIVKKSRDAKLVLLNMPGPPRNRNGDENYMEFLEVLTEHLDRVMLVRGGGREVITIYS
Measles CPE = protection of cells from measles virus | Measles virus-infected cells, CPE protection, absorbance | protection (pct of control), % at 4 µM | 140,000 compounds, 1.5% hits | AID 841; in the data active = protection mostly above about 24%, no sharp cut-off; inactive = mostly below about 26%
HSV augment = HSV replication enhancement; HSV replication augmentation in cells, fold increase; maximum fold increase; 220,000 compounds, 0.005% hits; AID 1956; in the data active = maximum fold increase above about 1.5; tested in PC3 cells
ROMK primary = modulators of human ROMK potassium channel; Tet-inducible ROMK, thallium flux fluorescence; actives lie on both sides; B-score at 10 µM; 130,000 compounds, 2% hits; AID 1918;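 active = signal ratio slope over the read window, or its plate-corrected B-score, at least 3 SD from the plate mean, either direction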;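 also: B-score of the F/F0 ratio slope over 7 to 12 s after thallium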
* hit, by the source's call.

CCOC(=O)N1CCC(NC(=O)C2CCCCN2S(=O)(=O)c2ccc(F)cc2)CC1 (centres undefined) was read as Arbovirus anti 5, KCC2 mod 0.11, Measles CPE 34* and HSV augment inactive.
For O=C(O)CN1C(=O)Nc2ccc(Br)cc2C1c1ccccc1 (centres undefined) the results were Arbovirus anti 5, KCC2 mod -0.25, Measles CPE 39* and HSV augment inactive.
`C=CCn1c(SCc2nc(N)nc(N(C)C)n2)nnc1-c1cccnc1` gave Arbovirus anti -1, KCC2 mod 1.3 and Measles CPE 36*.
Screening CSc1ccccc1NC(=O)c1cc2ncc(Br)cn2n1 returned Arbovirus anti -4, KCC2 mod 0.27, HSV augment inactive and ROMK primary -0.17.
Cc1ccccc1Cc1c(C)nc2c(C(=O)N3CCN(Cc4ccc5c(c4)OCO5)CC3)cnn2c1C was read as KCC2 mod -1.2, HSV augment inactive and ROMK primary -5.3*.
`COc1ccc(NS(=O)(=O)c2ccc(OC)c(OC)c2)cc1OC` gave Arbovirus anti 3, KCC2 mod 0.9, Measles CPE 8 and HSV augment inactive.
For O=C(O)c1ccccc1SCC(=O)N1CCCCC1 the results were Arbovirus anti 10, KCC2 mod -0.11, Measles CPE 40* and HSV augment inactive.
For CNc1sc(C(=O)c2cccs2)c(N)c1-c1nc2ccccc2s1 the results were Arbovirus anti 2, KCC2 mod 0.12, Measles CPE 33 and HSV augment inactive.
For COc1cc(OC)cc(C(=O)N2CCN(Cc3ccccc3C(F)(F)F)CC2)c1 the results were Arbovirus anti 0, Measles CPE 20, HSV augment inactive and ROMK primary -1.5.
For CCCSC1=C(C#N)C2(CCCCC2)C(C#N)=C(N)N1 the results were Arbovirus anti -8, KCC2 mod -1.7, HSV augment inactive and ROMK primary -0.012.
For O=C(/C=C/c1cccc([N+](=O)[O-])c1)N1CCN(S(=O)(=O)c2cccs2)CC1 the results were Arbovirus anti -5, KCC2 mod -0.11, HSV augment inactive and ROMK primary -0.57.
Screening CCOC(=O)c1cnc(-n2nc(C)cc2C)nc1NNc1cc(-c2ccccc2)nc(C)n1 returned Arbovirus anti -35, KCC2 mod 0.7, Measles CPE 4, HSV augment inactive and ROMK primary 0.17.
For CCn1c(SCC(N)=O)nc2c(c1=O)C1(CCCC1)Cc1ccccc1-2 the results were Arbovirus anti -2, KCC2 mod 3.6*, Measles CPE 8, HSV augment inactive and ROMK primary -1.2.
`Fc1ccccc1NC(=S)N/N=C/c1ccccc1Br` gave Arbovirus anti -4, KCC2 mod 6.2*, Measles CPE 14, HSV augment inactive and ROMK primary 0.8.
Screening O=C1c2cccc3cccc(c23)C(=O)N1Cc1cccnc1 returned KCC2 mod -0.037 and HSV augment inactive.
For CCOc1ccc(C(CC(=O)O)NC(=O)c2ccco2)cc1 (centres undefined) the results were Arbovirus anti -7, KCC2 mod 0.41, Measles CPE 4, HSV augment inactive and ROMK primary -0.0031.
`COCCn1c(SC(C)C(=O)Nc2ncc(Cl)cc2Cl)nc2ccccc21` (centres undefined) gave Arbovirus anti 31*, KCC2 mod -1.3, Measles CPE 53*, HSV augment inactive and ROMK primary 0.64.
`COc1nc(Oc2ccc(=O)[nH]n2)nc(N2CCOCC2)n1` gave Arbovirus anti 16, KCC2 mod 0.62, Measles CPE 44* and HSV augment inactive.
N=C1C(c2ccccc2)=C(O)CN1c1cccc(S(=O)(=O)N2CCCCC2)c1 was read as KCC2 mod -0.097 and HSV augment inactive.
`COc1ccccc1C1(CC(=O)O)CCOC(C)(C)C1` (centres undefined) gave Arbovirus anti 5, KCC2 mod 0.16, Measles CPE 33*, HSV augment inactive and ROMK primary 0.079.
`CC/C(=N\NC(=S)Nc1cc(C)ccc1C)c1ccc(OC(F)F)cc1` gave Arbovirus anti -4, KCC2 mod 7.7*, Measles CPE 14, HSV augment inactive and ROMK primary -0.7.
`COc1ccc(NC(=O)CCN2C(=O)c3ccncc3C2=O)cc1OC` gave HSV augment inactive.
Screening COc1cccc2c1OC1(C)CC2NC(=O)N1c1cccc(C(=O)N2CCN(c3ccccc3)CC2)c1 (centres undefined) returned Arbovirus anti 7, KCC2 mod 0.073, HSV augment inactive and ROMK primary 0.4.
`Cc1cc([N+](=O)[O-])ccc1-c1ccc(C2Nc3ccccc3C(=O)N2O)o1` (centres undefined) gave Arbovirus anti -31, KCC2 mod 8.4*, Measles CPE 4 and HSV augment inactive.
For CCSC(=O)N(CC)CC(=O)Nc1c(CC)cccc1CC the results were Arbovirus anti 5, KCC2 mod 0.72, Measles CPE 32*, HSV augment inactive and ROMK primary 0.32.
Screening O=C(N/N=C(\CC(=O)c1cccs1)C(F)(F)F)c1ccncc1 returned KCC2 mod 1.2 and HSV augment inactive.
CCCCOC(=O)c1ccc(NC(=S)NC(=O)c2c(Cl)cnn2CC)cc1 was read as Arbovirus anti -12, KCC2 mod 23*, Measles CPE 18 and HSV augment inactive.
CCOC(=O)C[C@H]1c2ccccc2S(=O)(=O)N1Cc1cccc(C(F)(F)F)c1 was read as HSV augment inactive.
`CC(C)(C)c1cnnn1-c1ccc(C=O)cc1` gave Arbovirus anti -5, KCC2 mod 0.013, Measles CPE -2, HSV augment inactive and ROMK primary -0.74.
For CC1(C)Cc2ccccc2-c2nnc(-c3ccccc3)n21 the results were Arbovirus anti 7, KCC2 mod -1.3, Measles CPE 13 and HSV augment inactive.
Screening COc1ccc(NC(=S)N/N=C2/CCCc3c(C)cc(C)cc32)cc1 returned Arbovirus anti -9, KCC2 mod -1.2, Measles CPE 6, HSV augment inactive and ROMK primary 0.14.
`COc1cc(NC(=O)c2ccc3c(c2)OCO3)ccc1NC(=O)c1ccco1` gave Arbovirus anti 1, KCC2 mod -0.69, Measles CPE 5, HSV augment inactive and ROMK primary 0.95.
Screening COc1cc(/C=C(\C#N)c2nc3ccccc3n2C)cc(OC)c1O returned Arbovirus anti 5, KCC2 mod -6.9*, HSV augment inconclusive and ROMK primary -4.1*.
`CC(=O)Oc1ccc(-c2cc3c(OC(C)=O)cc(OC(C)=O)cc3oc2=O)cc1` gave HSV augment inactive.
